Bioassay records as filed in PubChem.
GLS inhibitor = inhibitors of human glutaminase (GLS); O94925; GLS enzymatic activity, qHTS titration; Potency, µM (top dose mostly 45.5 µM), most hits filed as inhibitors; hit rate 0.21% among 410,000
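Read-out is an Amplex red fluorescence increase coupled through glutamate oxidase and HRP, measured before and after 30 min room-temperature incubation. hKGA is in 45 mM KH2PO4 (pH 8.2) with 0.02% Tween-20; glutamine added as 1mM solution.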
VDR inh = blocks the human vitamin D receptor; hit rate 0.93% among 400,000; VDR-SRC2-3 peptide fluorescence polarization, 2 h; Potency, µM, usual class: inhibitors; AID 504847
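Reagent solutions, kept cold and dark, are dispensed first; compounds are then pinned in at 23 nl, plates briefly spun, and incubated 2 h at ambient temperature. Inhibition of VDR–SRC2-3 peptide binding is read by fluorescence polarization.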
PLK1 PBD inh = blocks phosphopeptide binding to human PLK1 polo-box domain; P53350; Plk1 PBD binding of FITC phosphopeptide, fluorescence polarization; Potency, µM, usual class: inhibitors; hit rate 2.8% among 360,000; also: series mostly up to about 57 µM; nearly all actives have a fitted effect of over 65% in size
PI4K2A inh = blocks human PI4K2A kinase activity. Q9BTU6. purified PI4K2A, ADP-Glo luminescence, 1 h; stronger effect = lower value. activity change, negative = inhibition, % at 76.9 µM. hit rate 0.13% among 420,000; in the data active = activity change below about -50%; inconclusive = mostly about -30% to -49%
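In this quantitative HTS, ADP production by PI4K2A was quantified luminescently after 1 h at ambient temperature; 100 microM adenosine served as plate-quality control.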
KAT2A inh = inhibitors of human GCN5L2 histone acetyltransferase | Q92830 | GCN5L2 HAT assay, ThioGlo1 CoA-SH fluorescence | Potency, µM (doses to about 58.9 µM), usual class: inhibitors | hit rate 0.21% among 390,000
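ThioGlo1-coupled HAT assay: 20nM GCN5L2, 70uM acetyl-CoA, 75uM H3(1-25) peptide, pH 7.5. Fluorescence read at 340/540nm at start and after 20 min at room temperature.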
A number is an active result. The list is not random: actives were taken first. Their share in the collection is about 3.1%. Unless noted, calls follow the shape of the dose curve; as a rule, active = well fitted curve in the direction sought with a large enough effect; inconclusive = small, poorly fitted or top-dose-only effect, or another doubt; inactive = no such curve, though single readings can be large; an effect the other way counts as inactive or inconclusive.

CCCCC(=O)Nc1ncc2c(n1)CC(C)(C)CC2=O was read as GLS inhibitor inactive, VDR inh inactive, PLK1 PBD inh inactive, PI4K2A inh inactive and KAT2A inh inactive.
For CO/N=C(/C(=O)N[C@@H]1C(=O)N2C(C(=O)[O-])=C(C[n+]3ccn4ncccc43)CS[C@H]12)c1nsc(N)n1 the results were GLS inhibitor inactive and PI4K2A inh inactive.
O=S(=O)(Nc1ccc(-c2csc(-c3ccccc3)n2)cc1)c1ccc(F)cc1 was read as GLS inhibitor inactive, VDR inh inactive, PLK1 PBD inh inactive, PI4K2A inh inactive and KAT2A inh inactive.
COc1ccc(NC(=O)CSc2nc(O)cc(=O)[nH]2)c(OC)c1 was read as GLS inhibitor inactive, VDR inh inconclusive, PLK1 PBD inh 24µM, PI4K2A inh inactive and KAT2A inh inactive.
CC1(C)CC2C1CCC1(C)OC2(C)CCC1O (stereo unspecified) was read as VDR inh inactive and KAT2A inh inactive.
COc1ccc(NC(=S)NNC(=O)COc2ccc(Cl)cc2Cl)cc1 was read as GLS inhibitor inactive, VDR inh inactive, PLK1 PBD inh inactive, PI4K2A inh inactive and KAT2A inh inactive.
`COCC(=O)Nc1ccc(N2CCCC2)c(S(=O)(=O)Nc2ccccc2OC)c1` gave GLS inhibitor inactive, VDR inh inactive, PLK1 PBD inh inactive, PI4K2A inh inactive and KAT2A inh inactive.
For O=C(c1sccc1Cl)N1CCC(n2nnc3ncccc32)CC1 the results were PI4K2A inh inactive.
Screening O=C(O)COc1cccc(/C=C2/SC(=S)N(Cc3ccccc3)C2=O)c1 returned GLS inhibitor inactive, VDR inh 79µM, PLK1 PBD inh 24µM, PI4K2A inh inactive and KAT2A inh inactive.
Screening O=C(CC1Oc2ccccc2NC1=O)NCc1ccccc1 (stereo unspecified) returned GLS inhibitor inactive, VDR inh inconclusive, PLK1 PBD inh 21µM, PI4K2A inh inactive and KAT2A inh inactive.
`FC(F)(F)c1cc(NC(=S)Nc2ccc3cc4ccccc4cc3c2)cc(C(F)(F)F)c1` gave VDR inh 22.4µM.
`Cc1cccc(C)c1NC(=O)c1nc(S(=O)(=O)Cc2ccccc2)ncc1Cl` gave GLS inhibitor inactive, VDR inh inconclusive, PLK1 PBD inh inconclusive, PI4K2A inh inactive and KAT2A inh inactive.
O=C(NCCN1CCC(Cc2ccccc2)CC1)C1CCCN(S(=O)(=O)c2ccc(Cl)s2)C1 (stereo unspecified) was read as PI4K2A inh inactive.
For CCOC(=O)c1cnc2ccccc2c1Nc1cccc(OC)c1 the results were GLS inhibitor inactive, VDR inh inactive, PI4K2A inh inactive and KAT2A inh inactive.
`CC(C)CCNC(=O)c1onc(CSc2ccccn2)c1C(=O)NCCC(C)C` gave GLS inhibitor inactive, VDR inh inconclusive, PLK1 PBD inh 27µM and PI4K2A inh inactive.
Cc1cc(NC(=O)COc2cc(F)cc(F)c2)n(-c2ccccc2)n1 was read as PI4K2A inh inactive.
Screening O=C(CCC(=O)c1ccc(F)cc1)Nc1ccccc1Cl returned GLS inhibitor inactive, VDR inh inactive, PLK1 PBD inh 27µM, PI4K2A inh inactive and KAT2A inh inactive.
For NC1=NC(=O)/C(=C/c2ccc(Br)cc2)S1 the results were GLS inhibitor inactive, VDR inh inactive, PLK1 PBD inh inactive, PI4K2A inh inactive and KAT2A inh inactive.
For Fc1ccccc1/C=N/n1c(C2CCCCC2)n[nH]c1=S the results were GLS inhibitor inactive, VDR inh inactive, PLK1 PBD inh inconclusive, PI4K2A inh inactive and KAT2A inh inactive.
For CC(CNCC1CCCO1)COc1ccccc1 (stereo unspecified) the results were GLS inhibitor inactive, VDR inh inactive, PLK1 PBD inh 30µM, PI4K2A inh inactive and KAT2A inh inactive.
Screening COC1=C[C@H](C(=O)NCCNC(C)=O)[C@@]2(C)Cc3ccccc3[C@H]2CC1=O returned PI4K2A inh inactive.
Screening O=C(CSc1ccc([N+](=O)[O-])cc1)NNC(=O)c1ccccc1F returned GLS inhibitor inactive, VDR inh inactive, PLK1 PBD inh 9.5µM, PI4K2A inh inactive and KAT2A inh inactive.
For O=C(O)c1[nH]c2ccccc2c1C(c1cc(Br)ccc1O)c1c(C(=O)O)[nH]c2ccccc12 the results were GLS inhibitor inactive, VDR inh inconclusive, PLK1 PBD inh 17µM, PI4K2A inh inactive and KAT2A inh inconclusive.
Screening CCCC(C)c1nnc(NC(=O)C2CCCO2)s1 (stereo unspecified) returned GLS inhibitor inactive, VDR inh inactive, PLK1 PBD inh 30µM, PI4K2A inh inactive and KAT2A inh inactive.
